Experimental data taken from PubChem BioAssay (NCATS).
Records with an inconclusive call do not appear. The source made the active and inactive calls. Calls come from the whole dose curve; as a rule, active = well fitted inhibition curve with a large enough effect; inconclusive = small, poorly fitted or top-dose-only effect; inactive = flat fitted curve, though single readings scatter.

Each compound was assayed on CRL-7250 (assay: qHTS assay to identify novel small-molecules to repurpose for Merkel cell carcinoma treatment (AID 1296009; note: nearly all actives have a fitted effect of over 60% in size)). Details: MCC and control cell lines, CellTiter-Glo viability, 72 h; at 44.8 µM (top of the series) unless noted.
Procedure, shortened: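 Cells were incubated with compound for 72 hr at 37 degree celsius before CellTiter-Glo addition. Luminescence was normalized with no-cell wells as full cytotoxicity and DMSO as baseline.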

| Compound | outcome |
| --- | --- |
| CCOC(=O)C1=C[C@]2(CC)CCCN3CCc4c(n1c1ccccc41)[C@@H]32 | inactive |
| O=C(CCCN1CCN(c2ccccn2)CC1)c1ccc(F)cc1 | inactive |
| Cc1cc(O)c(C)c(C)c1O | inactive |
| CCCCC(=O)O[C@]1(C(=O)CO)CC[C@H]2[C@@H]3CCC4=CC(=O)CC[C@]4(C)[C@H]3[C@@H](O)C[C@@]21C | inactive |
| NCCNC(=O)c1ccc(Cl)cn1 | inactive |
| CN(C)CCN(Cc1ccccc1)c1ccccn1 | inactive |
| CCN(CC)C(=O)N1CCN(C)CC1 | inactive |
| CC(=O)NC(Cc1ccccc1)C(=O)O (stereo unspecified) | inactive [at 92 µM] |
| CCNC(=O)NCc1cccc(Cl)c1 | inactive |
| O=C(O)C1CCC1 | inactive |
| COc1ccc(CN2CCN(C(c3ccc(F)cc3)c3ccc(F)cc3)CC2)c(OC)c1OC | inactive |
| NCCc1cnc[nH]1 | inactive |
| Cc1cccc(CN2CCN(C(c3ccccc3)c3ccc(Cl)cc3)CC2)c1 (stereo unspecified) | inactive |
| O=C(OCC(O)CO)c1ccccc1Nc1ccnc2cc(Cl)ccc12 (stereo unspecified) | inactive |
| Cc1cn([C@H]2C[C@H](F)[C@@H](CO)O2)c(=O)[nH]c1=O | inactive |
| CN(C)C/C=C(/c1ccc(Br)cc1)c1cccnc1 | inactive |
| COc1ccccc1N1CCN(CCCNc2cc(=O)n(C)c(=O)n2C)CC1 | inactive |
| CC1=C(C(=O)O)N2C(=O)[C@@H](NC(=O)[C@H](N)C3=CCC=CC3)[C@H]2SC1 | inactive |
| Cc1cccc(N(C)C(=S)Oc2ccc3ccccc3c2)c1 | inactive |
| CCCCCCCC/C=C\CCCCCCCCN | inactive |
| CC1(C)OC(=O)Nc2ccc(Br)cc21 | inactive |
